The values below come from PubChem BioAssay AID651953 (The Scripps Research Institute Molecular Screening Center, 2012).

Out of some 2,400 compounds screened, about 430 (18%) were called active. Rule as the data show it: active = activation above about 12%; inactive = the rest. A selection follows.

The assay in a line: nonspecific calcium signal increase, Ga16 cells – cell-based, fluorescence, counter-screen for TAAR1 antagonist project (AID 651953).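 Also: 0% = vehicle wells and 100% = saturating stimulus response.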 Particulars: Ga16-expressing cells, agonist counterscreen, at 3 µM, stronger effect = higher value.
In the case of `O=C(CCc1ccccc1)Nc1cccc(-c2nnc(-c3ccco3)o2)c1`, the activation is 11% (inactive).

In the case of `CCC(=O)Oc1cccc(C(=O)Nc2ccc(-c3nnc(-c4ccco4)o3)cc2)c1`, the activation was 4.99% (inactive).

For `COc1ccc(Cl)cc1NC(=O)CCS(=O)(=O)c1cc2c(cc1C)NC(=O)CO2`, the activation is 8.26% (inactive).

`COc1ccc(-c2cc(C(=O)N(C)Cc3ccc(OC)c(OC)c3OC)c3ccccc3n2)cc1OC`: the activation was 7.43% (inactive).

Take `Fc1ccc(/C=N/Nc2nc(-c3cccnc3)nc3ccccc23)cc1`: the activation was 5.53% (inactive).

On to `O=C(O)c1ccc(NC(=O)c2cn(-c3ccccc3)nc2-c2ccc(Cl)cc2)cc1`, for which the activation was 3.12% (inactive).

For the compound `CCNS(=O)(=O)c1ccc(CCC(=O)N2CCN(c3cc(Cl)ccc3C)CC2)cc1`, the activation is 11.5% (active).

In the case of `Cn1c(C(=O)NCCc2ccsc2)cc2c(=O)n(C)c3ccccc3c21`, the activation was 6.98% (inactive).

For the compound `Cc1ccc(SCc2c(C(=O)N/N=C/c3cccnc3)nnn2-c2nonc2N)cc1`, the activation is 17.4% (active).

In the case of `COc1ccc(-c2cc(C(=O)N(C)Cc3ccccc3)c3ccccc3n2)cc1`, the activation is 4.97% (inactive).

Take `CCCCNc1c(-c2cccc(Sc3ccc(OC)cc3)c2)nc2ccccn12`: the activation is 6.41% (inactive).

In the case of `COC(=O)Cc1nnn2c1[C@H](C)[C@H](c1ccccc1[N+](=O)[O-])OCC2`, the activation was -1.09% (inactive).

For `Cc1ccc(C)c(N2CCN(C(=O)CCCCCn3c(=S)[nH]c4ccc(N5CCOCC5)cc4c3=O)CC2)c1`, the activation was 8.79% (inactive).

In the case of `COc1ccc(CN(C)C(=O)c2cc(-c3ccc(C)cc3C)nc3ccccc23)c(OC)c1OC`, the activation was 11.6% (active).

For the compound `O=C(NCC1CCCO1)c1cc2c([nH]c3ccccc32)c(-c2ccc(F)cc2)n1` (stereo unspecified), the activation is 6.43% (inactive).

Consider `C/C(=N\Nc1ncc(Cl)cc1Cl)c1ccc(S(=O)(=O)NCc2ccco2)cc1`, for which the activation was 0.19% (inactive).

As for `Nc1nonc1-n1nnc(C(=O)N/N=C/c2c[nH]c3ccccc23)c1-c1ccccc1`, the activation was 6.4% (inactive).

Regarding `COc1ccc(NC(=O)C2CCCN(S(=O)(=O)c3cccc4cccnc34)C2)cc1OC` (stereo unspecified), the activation is 7.3% (inactive).

Turning to `O=C(OCC(=O)N(CCc1ccccc1)Cc1ccccc1)c1ccccc1[N+](=O)[O-]`, the activation was 9.58% (inactive).

As for `O=C(NCc1ccc2c(c1)OCO2)c1c(-c2ccsc2)sc2ccccc12`, the activation was 3.18% (inactive).

Take `CCN1CCc2c(C#N)c(NCc3ccccc3)nc(NCCO)c2C1`: the activation was 4.39% (inactive).

In the case of `COc1cc(/C=C2/C(=O)ON=C2C)ccc1OCc1ccccc1F`, the activation is 12.4% (active).

As to `COc1ccc(-c2nn(-c3ccccc3)cc2C(=O)Nc2nccs2)cc1OC`, the activation is 7.16% (inactive).

As for `COc1ccc(N(CC(=O)N/N=C/c2cccs2)S(=O)(=O)c2ccc(OC)c(OC)c2)cc1`, the activation is 8.47% (inactive).

As to `OC(c1ccccc1)(c1ccccc1)C1CCN(CCCOc2ccc(-c3ccsc3)cc2)CC1`, the activation is 17.6% (active).

With `COc1ccc(C(=O)Nc2ccccc2C(=O)N/N=C/c2ccc(O)c(OC)c2)cc1`, the activation was 7.09% (inactive).

With `COc1ccc(CC(=O)Nc2c(C(N)=O)oc3ccccc23)cc1`, the activation is 6.51% (inactive).

With `Oc1ccccc1N1CCN(c2ncnc3sc(-c4ccccc4)cc23)CC1`, the activation was 6.72% (inactive).

Take `CCN=C1SC(CC(=O)Nc2ccc(C)cc2)C(=O)N1CC` (stereo unspecified): the activation is 9.6% (inactive).

As for `O=C(NCCN1CCOCC1)c1ccccc1N1C(=O)[C@@H]2Cc3c([nH]c4ccccc34)C(c3cccc(Cl)c3)N2C1=O` (stereo partly specified), the activation is 6.37% (inactive).

`Cc1ccc2c(c1)N(CC(=O)NCCc1ccc(Cl)cc1)C(=O)c1cccnc1O2`: the activation was 8.82% (inactive).

Take `O=c1[nH]c(CSc2ncc(-c3ccc(F)cc3)n2Cc2ccco2)nc2ccccc12`: the activation is 9.09% (inactive).

For the compound `CN(c1ccccc1)S(=O)(=O)c1cc(C(=O)Nc2nc3ccccc3[nH]2)ccc1Cl`, the activation was 8.92% (inactive).

In the case of `COc1ccc(OC)c2[nH]c(=O)c(CCNC(=O)C(=O)c3c[nH]c4ccccc34)cc12`, the activation was 9.04% (inactive).

With `CNC(=O)c1ccsc1NC(=O)c1ccc(S(=O)(=O)N2CCc3ccccc32)cc1`, the activation was 9.94% (inactive).

`Clc1ccc(Nc2ncnc3c2nnn3Cc2ccccc2)cc1`: the activation was 3.96% (inactive).

As for `Cc1ccc(NC(=O)c2ccc(CSc3ncnc4nc[nH]c34)cc2)c(C)c1`, the activation was 7.81% (inactive).

As for `CC(=O)n1cc([C@H]2C=C(C(=O)N3CCOCC3)O[C@@H](OCc3ccc(CO)cc3)C2)c2ccccc21`, the activation was 8.38% (inactive).

As to `O=S1(=O)c2c(cccc2N2CCCCC2)O[C@H](COCc2ccccc2)CN1C1CC1`, the activation is 2.53% (inactive).

With `COc1ccc(CCNC(=O)C(=O)NCC2OCCN2S(=O)(=O)c2ccc(OC)c(C)c2)cc1` (stereo unspecified), the activation was 7.62% (inactive).

Take `CC(C)N(Cc1ccccc1)C(=O)COC(=O)c1ccccc1SCC(=O)N1CCCC1`: the activation is 8.17% (inactive).

For the compound `CC/C(=N/Nc1ccccc1)c1cnnc(SC)n1`, the activation was -1.08% (inactive).

As to `O=C(N/N=C/c1ccc(OC(=O)c2ccccc2Cl)cc1)c1ccc(O)cc1`, the activation is 8.92% (inactive).

`Cc1ccc(-n2c(C)cc(/C=N\NC(=O)CC(=O)NC(C)C)c2C)cc1`: the activation is 8.51% (inactive).

For `N#Cc1cccc(NC(=O)COC(=O)c2ccccc2C(=O)c2ccc(Cl)c([N+](=O)[O-])c2)c1`, the activation was 10.4% (inactive).

For the compound `O=C(COC(=O)CCCSc1nc2ccccc2[nH]1)Nc1ccc(Oc2ccccc2)cc1`, the activation is 8.31% (inactive).

As to `O=C(Nc1ccc(-c2nnc(-c3ccccc3)o2)cc1)c1ccc(Br)o1`, the activation was 1.44% (inactive).

With `CC(C)Oc1cc(F)ccc1-c1cc(C(=O)Nc2ccc(F)cc2)[nH]n1`, the activation is 5.64% (inactive).

On to `CC(=O)Nc1ccc(NC(=O)COC(=O)C2CCC(C(C)(C)C)CC2)cc1` (stereo unspecified), for which the activation was 12.5% (active).

`COc1ccc(C(=O)Oc2ccc(-c3nnco3)cc2)cc1S(=O)(=O)N1CCOCC1`: the activation is 8.48% (inactive).

For the compound `CC(C)(C)OC(=O)NCCCCCNC(=O)c1nc[nH]c1C(=O)NCc1ccccc1`, the activation is 7.75% (inactive).
